# HIF-2a block: blocks HIF-2a reporter activity | 786-0 RCC cells HIF-2a reporter, luciferase luminescence, overnight | inhibition, % at 18.8 µM | hit rate 0.72% among 360,000 | AID 624352;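 active means inhibition of the luminescence signal of 40% or more relative to plate controls, in a single-dose primary screen at 18.75 µM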
# MITF TRPM1 inh: reduces MITF-dependent TRPM1 promoter luciferase signal | SK-MEL-5 TRPM1 promoter luciferase, 24 h | inhibition, % at 12.5 µM | AID 488899 | hit rate 0.83% among 330,000;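 active means mean inhibition across replicates of 60% or more, whatever share of single replicates reaches that level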
# KKLEB tox: CF airway cell cytotoxicity counter-screen | KKLEB CF airway cells viability, ATPlite luminescence, overnight; stronger effect = lower value; cells stimulated with P. aeruginosa culture filtrate | activity change (cytotoxicity), % at 5 µM | hit rate 0.36% among 360,000;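 active means corrected activity change at or below -50% at 5 µM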
# Peg3 prom inh: reduces Peg3 promoter-driven luciferase expression in HeLa; inhibition, % at 20 µM; hit rate 1.7% among 360,000; HeLa PEG-Prom luciferase reporter, luminescence, overnight;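 active means inhibition of at least 50% at 20 µM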
# CF NFkB block: cystic fibrosis NF-kB activation inhibition | KKLEB NF-kB-GFP reporter, PAF-induced, GFP fluorescence overnight | inhibition, % at 5 µM | hit rate 0.86% among 360,000 | AID 588850;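 active means at least 50% inhibition at 5 µM, scaled per plate between neutral and stimulator controls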;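 further: PAF is a Pseudomonas aeruginosa culture filtrate used as stimulus; plate controls were PAF-stimulated DMSO wells for no effect and unstimulated DMSO wells for full effect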
# EBV LMP1 NFkB: reduces LMP1-driven NF-kappaB luciferase signal | hit rate 0.69% among 350,000 | LMP1-induced NF-kappaB luciferase reporter cells, luminescence | AID 504558 | inhibition, % at 12.5 µM; in the data active means inhibition above about 41%;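 further: 0% = neutral control wells and 100% = reference inhibitor control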
# Mdm2 MdmX conf: confirmation of inhibitors of human Mdm2/MdmX interaction, set 2 | AID 504601 | inhibition, % at 8 µM | hit rate 99% among 740 | SaOS-2 split-luciferase Mdm2/MdmX complementation, luminescence | shares compounds with HIF-2a block;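 active means mean inhibition of the luminescence signal across two replicates at or above 26 percent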
# HIF-2a inh conf: HIF-2a inhibition, single concentration confirmation | shares compounds with HIF-2a block | 786-0 RCC cells, HIF-2a luciferase reporter luminescence, overnight | inhibition, % at 18.8 µM | hit rate 56% among 1,800 | AID 651580;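 active means mean inhibition across four replicates of at least 40 percent at the single tested concentration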
# HIF-1a cs: HIF-1a inhibition counter-screen for HIF-2a hits; hit rate 72% among 1,800; MiaPaCa-2 HIF-1a luciferase reporter, desferoxamine, overnight; inhibition, % at 18.8 µM; shares compounds with HIF-2a block;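 active means mean inhibition of the reporter signal across four replicates at the single tested dose of 50% or more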
# An asterisk follows results filed as active; · = not tested or not shown. Shown are actives, neighbours in structure and some others; about 3% of the full set was active somewhere.
SMILES,HIF-2a block,MITF TRPM1 inh,KKLEB tox,Peg3 prom inh,CF NFkB block,EBV LMP1 NFkB,HIF-2a inh conf,HIF-1a cs,others
COc1ccc(-c2nc3ccccc3c(=O)n2-c2ccc(OC)cc2)cc1,-10,-5,-3,5,-13,-1,·,·,
Cc1nc2ncnn2c(C)c1CCC(=O)N1CCC2(CC1)OCCO2,7,3,8,5,5,2,·,·,
COc1ccc(CCn2c(O)c(C=Nc3ccc(F)cc3)c(=O)[nH]c2=O)cc1OC,21,·,2,16,-9,·,·,·,
Cc1nc2cc(-c3ccccc3)nn2c(C)c1CCC(=O)N1CCC2(CC1)OCCO2,70*,41,-6,-41,2,6,81*,36,
NC(C(=O)O)c1cc(=O)[nH]o1 (stereo not given),3,0,1,-3,23,-13,·,·,
C=C1C(=O)O[C@H]2C[C@@H](C)[C@@H]3C=CC(=O)[C@@]3(C)C[C@H]12,·,·,·,·,·,·,·,·,Mdm2 MdmX conf=103*
CC1=CC2OC3CC4OC(=O)C=CC=CC(C(C)O)OCC(O)C5(C)OC5C(=O)OCC2(CC1O)C4(C)C31CO1 (stereo not given),78*,90*,-48,102*,96*,97*,66*,106*,
CCCCCCn1c(=O)c(C(=O)Nc2ncccc2C)c(O)c2ccccc21,21,1,-8,19,36,6,·,·,
CC(=O)O[C@H]1[C@H]2O[C@]23[C@@H]2CC[C@]4(O)C[C@@H](O)CC[C@]4(C)C2CC[C@]3(C)[C@H]1c1ccc(=O)oc1 (stereo not given in full),76*,79*,-54*,101*,82*,49*,43*,106*,Mdm2 MdmX conf=87*
CCN(c1ccc(C(O)(C(=O)OC)C(F)(F)F)cc1)S(=O)(=O)c1ccc(C)cc1 (stereo not given),-4,3,3,0,-8,-4,·,·,
COc1cc2c(cc1OC)CN(c1ccc([N+](=O)[O-])c(C(F)(F)F)c1)CC2,46*,-2,-9,27,-12,8,-12,36,
C=C1C(=O)O[C@@H]2C[C@@H](C)[C@@H]3C4OC4C(=O)[C@@]3(C)[C@@H](O)[C@H]12 (stereo not given in full),88*,101*,-46,96*,92*,100*,95*,104*,
CN1CCN(CCOC2c3ccccc3CSc3ccc(Cl)cc32)CC1 (stereo not given),-4,10,-14,25,28,-15,·,·,
CCOC(=O)[C@]12Cc3cc(OC)ccc3[C@H]1N(C)C(=O)c1cc(OC)ccc12,12,·,·,·,·,·,·,·,
O=C(c1ccccc1)C(CN1CCCC1)c1ccccc1 (stereo not given),89*,·,-50,105*,68*,73*,31,79*,
COc1cc(/C=C/[N+](=O)[O-])ccc1OC(=O)c1cccnc1,42*,32,1,88*,34,18,54*,45,
